Compound activity from PubChem BioAssay.
Arbovirus inh = antivirals against arbovirus infection, primary screen, cell-based, full library, 10K replicate subset | arbovirus infection cell-based antiviral screen | AID 1251, 2008 | inhibition, % at 10 µM | 0.37% of 200,000 active; in the data active means inhibition above about 30%
Cl transport mod = KCC2 cotransporter modulators, thallium flux, primary screen, cell-based, HEK293 KCC2, FluoZin-2 fluorescence, MLSMR; Solute carrier family 12 member 5 (Homo sapiens), Q9H2X9; KCC2 cells, thallium flux FluoZin-2 fluorescence; B-score of Tl+ flux slope (higher = more flux/activation; lower = inhibition) at 10 µM; 2.2% of 190,000 active;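 active means thallium flux slope and its plate-corrected score both differing from the plate sample mean at a set confidence after two filtering rounds, in either direction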;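 further: slope of fluorescence scaled to starting intensity during 10 to 20 s after thallium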
HSV augment = enhancers of HSV replication in host cells, fold increase, host cell viability. HSV replication augmentation in cells. maximum fold increase. 0.005% of 220,000 active; in the data active means maximum fold increase above about 1.5; inconclusive means no clear call, values can overlap the other calls; tested in PC3 cells
ROMK mod = ROMK potassium channel modulators, primary screen, cell-based, thallium flux, MLSMR library. 2% of 130,000 active. B-score at 10 µM. ATP-sensitive inward rectifier potassium channel 1 (Homo sapiens), P48048. Tet-inducible ROMK, thallium flux fluorescence; actives lie on both sides;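 active means signal ratio slope over the read window, or its plate-corrected B-score, at least 3 SD from the plate mean, either direction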;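 further: B-score of the F/F0 ratio slope over 7 to 12 s after thallium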
Target sequence (P48048 whole entry, looked up): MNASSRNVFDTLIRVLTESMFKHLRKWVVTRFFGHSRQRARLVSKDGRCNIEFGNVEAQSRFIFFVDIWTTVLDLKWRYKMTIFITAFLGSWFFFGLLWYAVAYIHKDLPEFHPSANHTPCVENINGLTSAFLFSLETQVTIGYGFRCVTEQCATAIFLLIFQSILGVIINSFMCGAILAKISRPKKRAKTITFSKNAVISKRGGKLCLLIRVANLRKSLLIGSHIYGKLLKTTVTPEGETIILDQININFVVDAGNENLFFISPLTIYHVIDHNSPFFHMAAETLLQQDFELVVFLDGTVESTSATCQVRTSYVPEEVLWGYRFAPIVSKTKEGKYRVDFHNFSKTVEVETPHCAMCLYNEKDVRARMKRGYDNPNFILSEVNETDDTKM
Measles CPE = compounds protecting cells from measles virus cytopathic effect, primary screen, measles RdRp inhibitor project, single point, MLSMR library, absorbance; Measles virus-infected cells, CPE protection; 1.5% of 140,000 active; AID 841, 2007; protection (pct of control), % at 4 µM; in the data active means protection mostly above about 24%, no sharp cut-off; inactive means mostly below about 26%
ROMK hit retest = ROMK channel modulator hit retest, confirmation, cell-based, thallium flux, duplicate, resupplied hits | fluorescence ratio; hits give low values | AID 1917, 2009 | normalized thallium flux (F/F0 slope) at 10 µM | 54% of 3,000 active | shares compounds with ROMK mod;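 active means Flux at 10 µM at least 3 SD below or above vehicle control mean in one or both replicates; inconclusive means no clear call, values can overlap the other calls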
* marks the source's active call; other numbers are inactive results. The list is not random: actives were taken first. Their share in the collection is about 4%.

`CCCNC(=O)c1nnsc1S(=O)(=O)c1ccc(Cl)cc1` gave Arbovirus inh -37.4, Cl transport mod -0.799, HSV augment inactive, ROMK mod -4.87* and ROMK hit retest 0.0474*.
`COc1ccc(Cn2nnnc2C(c2ccccc2Cl)N2CCN(C3CCCC3)CC2)cc1` (stereo unspecified) gave Arbovirus inh -16.4, HSV augment inactive, ROMK mod -4.85*, Measles CPE 17.7 and ROMK hit retest 0.0505*.
S=c1nc(-c2ccccc2Cl)[nH][nH]1 was read as Arbovirus inh -4.9 and HSV augment inactive.
Clc1cccc(N/N=C(\Cc2nc3ccccc3[nH]2)c2ccccc2)c1 was read as Arbovirus inh -38.8, Cl transport mod -0.273, HSV augment inactive and Measles CPE 6.8.
For Cc1ccc(-c2csc(NC(=O)Cc3ccc(F)cc3)n2)o1 the results were Arbovirus inh -7.5, Cl transport mod 1.36, HSV augment inactive, ROMK mod 4.92* and ROMK hit retest 0.0729.
`CC(Sc1nnc2ccccn12)C(=O)NCc1ccc2c(c1)OCO2` (stereo unspecified) gave Arbovirus inh -9.5, Cl transport mod 0.507, HSV augment inactive and ROMK mod 0.141.
For C=CCc1cccc2cc(C(=O)O)c(=O)oc12 the results were Arbovirus inh 3.8, Cl transport mod -0.781, HSV augment inactive, ROMK mod -0.0431 and Measles CPE 1.1.
CCCCOC(=O)Nc1cc(C(=O)OC)ccc1C(=O)OC was read as Arbovirus inh 2.6, Cl transport mod -0.464, HSV augment inactive, ROMK mod 3.76*, Measles CPE 13.9 and ROMK hit retest 0.0731.
`Cc1ccc(CN=Cc2[nH]c3ccc(Br)c(Cl)c3c2O)cc1` gave Arbovirus inh -6.7, Cl transport mod -3.31, HSV augment inactive, ROMK mod -3.21*, Measles CPE 7.8 and ROMK hit retest 0.0454*.
`CC(C)(C)OC(=O)C(Cc1ccc(OC(C)(C)C)cc1)NC(=O)CNC(=O)OCc1ccccc1` (stereo unspecified) gave Arbovirus inh 1.8, Cl transport mod -1.45, HSV augment inactive, ROMK mod -2.15*, Measles CPE 5.5 and ROMK hit retest 0.0583*.
Screening COc1ccc(C(=O)NN2C(=O)C3CCC(C)(C2=O)C3(C)C)cc1 (stereo unspecified) returned Arbovirus inh 5.4, Cl transport mod -0.793, HSV augment inactive and Measles CPE 6.7.
`O=C(Cc1ccc(-n2cccc2)cc1)NCc1cccs1` gave Arbovirus inh -4.1, HSV augment inactive, ROMK mod 3.43*, Measles CPE 1.9 and ROMK hit retest inconclusive.
N#C[C@H]1[C@H](c2ccccc2)[C@](C#N)(C(=O)c2ccccc2)[C@@H]2C=Cc3ccccc3N21 was read as Arbovirus inh -30.9, Cl transport mod -0.414, ROMK mod -2.84*, Measles CPE 34.1 and ROMK hit retest 0.0742.
For CCOc1ccc(/C=C(\C#N)C(=O)Nc2cccnc2)cc1 the results were Arbovirus inh 6.0, Cl transport mod 0.421 and Measles CPE 4.3.
For COc1ccc(-n2c(=S)[nH]c3ncccc3c2=O)cc1 the results were Cl transport mod 0.0634 and HSV augment inactive.
`CC(C)CN=C(NS(=O)(=O)c1ccccc1)C(Cl)(Cl)Cl` gave Arbovirus inh -47.8, Cl transport mod 1.19, HSV augment inactive, Measles CPE 16.0 and ROMK hit retest 0.05*.
For O=C(COc1ccccc1-c1ccccc1)N/N=C/c1cccnc1 the results were Arbovirus inh -10.6, Cl transport mod -0.684, HSV augment inactive and ROMK mod 0.0962.
For Cc1cc(S(=O)(=O)n2ccnc2)c(Cl)cc1Cl the results were Arbovirus inh 2.8, Cl transport mod 0.0178, HSV augment inactive and ROMK mod 0.257.
